# What was measured:
# Type in all cases: functional
# [1] = target: Solute carrier family 2, facilitated glucose transporter member 1 (Homo sapiens) (UniProt P11166); assay: ST_JUDE_LEISH: Cytotoxicity at 2uM final concentration against transgenic Leishmania Mexicana promastigotes LmGLUT1 that are glucose transport deficient and complemented with the human glucose transporter GLUT1. Activity is measured by DNA content using SYBR green in vitro
# [2] = target: Hexose transporter 1 (Plasmodium falciparum) (UniProt O97467); assay: ST_JUDE_LEISH: Cytotoxicity at 2uM final concentration against transgenic Leishmania Mexicana promastigotes LmPfHT that are glucose transport deficient and complemented with the Plasmodium falciparum hexose transporter. Activity is measured by DNA content using SYBR green in vitro
# [3] = target: Glucose transporter (Leishmania mexicana) (UniProt O61059); assay: ST_JUDE_LEISH: Cytotoxicity at 2uM final concentration against transgenic Leishmania Mexicana promastigotes LmGT2 that are glucose transport deficient and complemented with the L. Mexicana glucose transporter 2. Activity is measured by DNA content using SYBR green in vitro
# Solute carrier family 2, facilitated glucose transporter member 1 (Homo sapiens), sequence (P11166 whole entry): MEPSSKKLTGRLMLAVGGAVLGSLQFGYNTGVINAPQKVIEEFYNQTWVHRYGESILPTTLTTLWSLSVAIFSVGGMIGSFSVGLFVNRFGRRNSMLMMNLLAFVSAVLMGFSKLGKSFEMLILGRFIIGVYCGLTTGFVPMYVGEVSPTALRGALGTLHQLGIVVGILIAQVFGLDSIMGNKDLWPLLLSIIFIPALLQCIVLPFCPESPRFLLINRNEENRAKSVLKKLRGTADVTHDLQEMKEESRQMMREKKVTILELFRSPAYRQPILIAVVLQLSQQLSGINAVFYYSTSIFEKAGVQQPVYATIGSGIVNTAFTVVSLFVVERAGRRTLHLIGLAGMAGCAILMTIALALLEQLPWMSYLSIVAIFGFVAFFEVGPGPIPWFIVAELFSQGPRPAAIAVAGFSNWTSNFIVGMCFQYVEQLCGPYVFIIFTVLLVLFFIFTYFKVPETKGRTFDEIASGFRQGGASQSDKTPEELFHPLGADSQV
SMILES,inhibition [1],inhibition [2],inhibition [3]
CCCCCC1c2[nH]c3ccccc3c2CCN1C(=O)OCc1ccccc1 (centres undefined),7.38%,6.98%,7.22%
CCN1CCCC1CNC(=O)c1cc2c(-c3ccc(Cl)cc3)nn(C)c2s1 (centres undefined),2.89%,5.39%,2.6%
Nc1nc(N)c2cc(C#Cc3ccc(-c4ccccc4)cc3)ccc2n1,4.53%,10.9%,2.06%
CCOC(=O)C1=C(C)NC2=C(C(=O)CC(C)(C)C2)C1c1ccc(Cl)cc1 (centres undefined),-1.57%,0.77%,0.29%
CC1(C)N=C(N)N=C(N)N1OCCCc1ccccc1,1.22%,2.68%,2.65%
COC(=O)C(=C(C)C)N1C(=O)[C@@H](NC(=O)OCc2ccccc2)[C@H]1SS[C@@H]1[C@H](NC(=O)OCc2ccccc2)C(=O)N1C(C(=O)OC)=C(C)C,-2.06%,-0.42%,-1.05%
CNCCNCc1ccc(-c2cccc(-c3nc4cc(F)ccc4[nH]3)c2)cc1,2.53%,3.78%,3.03%
O=S(=O)(NCCN1CCCC1)c1ccc(-c2ccc(CNCc3ccc(F)cc3)cc2)s1,7.34%,5.54%,0.98%
CCn1cc(CN2C(=O)C(c3ccccc3)(c3ccccc3)N=C2N)cn1,1.83%,2%,-1.54%
Fc1cccc(C=NN=c2cc[nH]c3ccc(C(F)(F)F)cc23)c1,9.27%,8.79%,5.06%
CCOC(=O)C1=C(C)N=c2sc(=Cc3cc(Cl)ccc3O)c(=O)n2C1c1ccc(OC)cc1 (centres undefined),-0.92%,0%,0.91%
N#Cc1cccc(/C=C/C(=O)NC2CCC(CCN3CCc4ccc(-c5cnccn5)cc4CC3)CC2)c1 (centres undefined),7.94%,7.48%,7.56%
COc1cc(Nc2ncc3c(C)nc(-c4cc5ccccc5[nH]4)n3n2)cc(OC)c1OC,4.94%,5.87%,2.06%
O=C(/C=C/c1ccc(Cl)c(Cl)c1)N1CCN(C(=O)Nc2cccc(C(F)(F)F)c2)CC1,5.23%,4.67%,2.79%
CN1CCCC1CCNCc1ccc(-c2ccc(CNCCc3ccccc3)cn2)cc1 (centres undefined),1.95%,2.41%,4.27%
O=C(/C=C/c1ccc(Cl)cc1)NCCCCCN1CCCN(C(=O)Nc2ccc(F)c(Cl)c2)CC1,5.5%,3.92%,4.64%
O=C(Cc1ccc[n+]([O-])c1)Nc1ccc(-c2cccc(-c3nc4cc(C(F)(F)F)ccc4[nH]3)c2)cc1,1.49%,1.61%,-0.42%

SMILES,inhibition [1],inhibition [2],inhibition [3]
COCCCNc1nc2cc(OC)c(OC)cc2c2nc(-c3ccccc3)nn12,2.53%,1.16%,0.85%
Cc1cccc2nc(-c3cccc(-c4cccc(NC(=O)NCc5cccc(F)c5)c4)c3)[nH]c12,4.66%,6.34%,5.41%
CC(=O)Nc1ncc(C(=O)Nc2cccc(-c3cccc(-c4nc5cc(F)ccc5[nH]4)c3)c2)s1,1.74%,2.62%,1.65%
COc1cc2nc(N3CCC(CNC(=O)c4ccc(C(C)=O)cc4)CC3)nc(N)c2cc1OC,2.39%,2.18%,3.9%
Cc1ccc(Nc2c3ccccc3nc3ccc(C)cc23)cc1,4.86%,7.1%,2.9%
CC(C)CNCc1cccc(-c2ccc(CNC3CCN(Cc4ccccc4)CC3)cc2)c1,6.62%,7.43%,4.78%
CCCN(c1ccc(O)c(CN2CCCCC2)c1)c1ccc([N+](=O)[O-])cn1,1.28%,0.61%,1.09%
O=S(=O)(NCCN1CCCC1)c1ccc(-c2ccc(CNC3Cc4ccccc4C3)cc2)s1,5.8%,12.6%,1.34%
CC(=O)Nc1ccc(C(=O)Nc2ccc(-c3cccc(-c4nc5cc(C(F)(F)F)ccc5[nH]4)c3)cc2)cn1,-0.12%,0.25%,-0.11%
CN(C)Cc1ccc2cc(NC(=O)c3ccc(-c4ccc(Cl)cc4)cc3)ccc2c1,-1.97%,3.04%,2.55%
O=S(=O)(NCCN1CCCC1)c1cccc(-c2ccc(CNC3Cc4ccccc4C3)cc2)c1,30.3%,16.9%,8.14%
OC(CNCc1cccc(Oc2ccc(Cl)cc2)c1)c1cc(C(F)(F)F)cc(C(F)(F)F)c1 (centres undefined),0.85%,-0.5%,-2.95%
CN(C)Cc1cccc(CNC(=O)c2sccc2OCc2ccc(Cl)cc2)c1,-0.98%,-3.67%,1.11%
COc1ccc2nccc(N3CCN(CCNCc4ccc5c(n4)NC(=O)CS5)CC3)c2c1,1.43%,0.73%,0.44%
COc1cc2ccccc2cc1CCNCCCCNCCc1cc2ccccc2cc1OC,101%,82.7%,104%
CN1CCN(Cc2cccc(-c3cc4nccc(Nc5ccc(Oc6ccccc6)cc5)c4cc3Cl)c2)CC1,-1.94%,0.9%,1.01%
